We go through eight compounds from PubChem BioAssay (NCATS).

Inconclusive results are not listed. Activity calls are given as the source filed them. Unless noted, calls come from the whole dose curve.

Assay [1] deals with Androgen receptor (Homo sapiens) (UniProt P10275). As to the kind of experiment: qHTS assay for small molecule antagonists of androgen receptor signaling (AID 588516; active = well fitted curve in the direction sought with a large enough effect in the signal ratio, with a control signal flat, not every such curve was filed as active; the % refers to the signal ratio; note: % is set by controls: 0 for no effect and ±100 for the full control effect). The procedure, abridged: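 AR-UAS-bla-GripTite HEK 293 cells (2000/well, 5 h at 37 C) received compound titrations, then R1881 at 10 nM final; after 16 h at 37 C, CCF4 dye 2 h RT, beta-lactamase fluorescence read; IC50 from Hill fits.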
Sequence of Androgen receptor (Homo sapiens) (P10275 whole entry, looked up): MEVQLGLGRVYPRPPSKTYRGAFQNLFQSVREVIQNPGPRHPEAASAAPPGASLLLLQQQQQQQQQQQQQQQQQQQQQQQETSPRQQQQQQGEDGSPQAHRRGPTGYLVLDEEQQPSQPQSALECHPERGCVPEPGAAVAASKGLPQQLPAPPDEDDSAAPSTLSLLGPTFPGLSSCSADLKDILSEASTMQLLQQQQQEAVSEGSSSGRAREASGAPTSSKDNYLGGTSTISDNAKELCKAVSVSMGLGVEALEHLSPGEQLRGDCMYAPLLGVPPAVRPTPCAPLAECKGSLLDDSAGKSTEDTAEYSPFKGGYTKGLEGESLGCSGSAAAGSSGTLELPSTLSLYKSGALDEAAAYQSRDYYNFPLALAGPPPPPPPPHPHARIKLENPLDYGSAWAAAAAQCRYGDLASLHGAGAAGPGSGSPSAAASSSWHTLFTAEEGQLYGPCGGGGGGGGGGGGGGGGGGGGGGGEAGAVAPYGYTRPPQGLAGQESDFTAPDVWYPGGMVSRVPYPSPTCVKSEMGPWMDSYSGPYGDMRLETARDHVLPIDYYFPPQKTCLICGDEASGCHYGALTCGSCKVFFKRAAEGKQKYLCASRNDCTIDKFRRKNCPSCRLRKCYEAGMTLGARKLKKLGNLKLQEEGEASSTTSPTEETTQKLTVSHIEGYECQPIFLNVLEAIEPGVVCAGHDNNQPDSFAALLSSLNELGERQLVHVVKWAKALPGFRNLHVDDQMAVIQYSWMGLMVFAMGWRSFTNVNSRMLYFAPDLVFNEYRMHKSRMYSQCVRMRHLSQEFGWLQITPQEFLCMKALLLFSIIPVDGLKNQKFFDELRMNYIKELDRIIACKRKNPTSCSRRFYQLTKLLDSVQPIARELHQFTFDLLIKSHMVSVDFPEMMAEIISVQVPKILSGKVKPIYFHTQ

Assay [2] concerns the target Bile acid receptor (Homo sapiens) (UniProt Q96RI1). Briefly: qHTS assay for small molecule antagonists of farnesoid X receptor signaling (AID 588526). Note: % is set by controls: 0 for no effect and ±100 for the full control effect. The procedure, abridged:
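Concentration-response titrations were fitted to the Hill equation for half-maximal inhibition and maximal response, with data normalised to 50 uM chenodeoxycholic acid and DMSO control wells. Cells: FXR-UAS-bla HEK293T, dialyzed FBS.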

Assay [3] deals with Glucocorticoid receptor (Homo sapiens) (UniProt P04150). Briefly: qHTS assay for small molecule antagonists of glucocorticoid receptor signaling (AID 588533; active = well fitted inhibition curve with a large enough effect in the signal ratio, with a control signal flat, not every such curve was filed as active; the % refers to the signal ratio;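 note: cells stimulated with 2 nM dexamethasone as agonist; % is set by controls: 0 for no effect and ±100 for the full control effect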). The method, boiled down: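 Antagonist-mode qHTS: compound titrations added to GRE-bla HeLa cells, then dexamethasone 2 nM final; 18 h, 37 C. CCF4 FRET fluorescence normalized to dexamethasone and DMSO; IC50 from Hill fit.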
Sequence of Glucocorticoid receptor (Homo sapiens) (P04150 whole entry, looked up): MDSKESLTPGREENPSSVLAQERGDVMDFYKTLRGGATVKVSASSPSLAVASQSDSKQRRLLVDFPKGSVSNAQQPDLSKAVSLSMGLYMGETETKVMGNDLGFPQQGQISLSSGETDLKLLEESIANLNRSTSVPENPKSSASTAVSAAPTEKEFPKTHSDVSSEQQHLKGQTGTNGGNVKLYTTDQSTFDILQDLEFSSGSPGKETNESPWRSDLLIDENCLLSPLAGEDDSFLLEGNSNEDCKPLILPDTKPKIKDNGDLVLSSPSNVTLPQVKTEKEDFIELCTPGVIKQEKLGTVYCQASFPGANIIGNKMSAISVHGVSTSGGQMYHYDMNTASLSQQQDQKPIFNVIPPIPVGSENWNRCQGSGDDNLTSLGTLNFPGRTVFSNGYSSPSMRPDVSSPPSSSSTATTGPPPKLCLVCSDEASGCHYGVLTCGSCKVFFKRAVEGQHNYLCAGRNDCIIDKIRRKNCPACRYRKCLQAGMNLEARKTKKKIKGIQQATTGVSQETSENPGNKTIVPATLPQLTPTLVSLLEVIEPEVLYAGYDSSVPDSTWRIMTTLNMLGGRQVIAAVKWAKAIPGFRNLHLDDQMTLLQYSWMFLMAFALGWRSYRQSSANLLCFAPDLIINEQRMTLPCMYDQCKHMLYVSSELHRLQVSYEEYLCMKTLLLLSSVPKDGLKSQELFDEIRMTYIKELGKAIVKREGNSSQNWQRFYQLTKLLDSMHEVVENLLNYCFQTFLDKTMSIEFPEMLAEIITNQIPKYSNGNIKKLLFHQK

Assay [4] is described as follows: qHTS assay for small molecule antagonists of peroxisome proliferator-activated receptor delta signaling (AID 588535; active = well fitted inhibition curve with a large enough effect in the signal ratio, with a control signal flat, not every such curve was filed as active; the % refers to the signal ratio;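 for max response: cells co-treated with a PPAR-delta agonist as stimulator during compound exposure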). The following applies: HEK293T PPARd-UAS-bla, beta-lactamase FRET ratio, 18 h; 460 nm channel. The procedure, abridged: (§1)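 Compounds tested in titration on PPAR-delta-UAS-bla HEK293T cells grown in charcoal/dextran-stripped serum (2%); beta-lactamase activity read via CCF4 emission at 460 and 530 nm.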

The target in assay [5] is Peroxisome proliferator-activated receptor delta (Homo sapiens) (UniProt Q03181). Described as above. The procedure, abridged:
as §1

For assay [6], the target named is Peroxisome proliferator-activated receptor gamma (Homo sapiens) (UniProt P37231). As to the kind of experiment: qHTS assay for small molecule agonists of peroxisome proliferator-activated receptor gamma signaling (AID 588536; active = well fitted curve in the direction sought with a large enough effect in the signal ratio, with a control signal flat, not every such curve was filed as active; the % refers to the signal ratio;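 note: 0% = DMSO basal wells and 100% = rosiglitazone at 2 µM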). The procedure, abridged: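 Beta-lactamase reporter read-out: CCF4 fluorescence (ex 405, em 460/530 nm) after 2 h at RT. HEK293 GeneBLAzer cells were treated for 16 h at 37 C. Hill fits gave EC50 and efficacy versus 2 uM rosiglitazone (100%) and DMSO (0%).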
Sequence of Peroxisome proliferator-activated receptor gamma (Homo sapiens) (P37231 whole entry, looked up): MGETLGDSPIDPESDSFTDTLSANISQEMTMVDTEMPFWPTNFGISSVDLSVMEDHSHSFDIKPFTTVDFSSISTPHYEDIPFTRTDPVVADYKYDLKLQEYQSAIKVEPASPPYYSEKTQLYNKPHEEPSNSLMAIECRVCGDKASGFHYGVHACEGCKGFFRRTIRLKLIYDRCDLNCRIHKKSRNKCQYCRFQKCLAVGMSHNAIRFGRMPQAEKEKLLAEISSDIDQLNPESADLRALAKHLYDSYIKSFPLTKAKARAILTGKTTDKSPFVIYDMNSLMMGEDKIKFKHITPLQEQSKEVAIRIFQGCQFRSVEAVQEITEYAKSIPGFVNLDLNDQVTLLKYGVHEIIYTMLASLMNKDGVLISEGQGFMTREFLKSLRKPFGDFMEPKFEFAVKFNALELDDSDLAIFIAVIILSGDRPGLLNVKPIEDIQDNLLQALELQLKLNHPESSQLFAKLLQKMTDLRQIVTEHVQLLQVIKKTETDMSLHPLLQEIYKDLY

Assay [7] has the same target. Briefly: qHTS assay for small molecule antagonists of peroxisome proliferator-activated receptor gamma signaling (AID 588537; active = well fitted inhibition curve with a large enough effect in the signal ratio, with a control signal flat, not every such curve was filed as active; the % refers to the signal ratio;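 note: reporter cells co-stimulated with 50 nM rosiglitazone agonist during compound treatment; % of control where 0% means no effect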). The method, boiled down:
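HEK293 cells, PPAR-gamma-UAS-bla, 3000/well. Pre-incubation 6-6.5 h, 37 C. Compound titration with rosiglitazone 50 nM final, 16 h. CCF4 dye, 2 h RT, dual-emission fluorescence.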

Assay [8] concerns the target Vitamin D3 receptor (Homo sapiens) (UniProt P11473). As to the kind of experiment: qHTS assay for small molecule antagonists of vitamin D receptor signaling (AID 588541).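 Note: receptor activated by calcitriol during compound treatment; series mostly up to about 77 µM; % is set by controls: 0 for no effect and ±100 for the full control effect.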 The method, boiled down:
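VDR-UAS-bla HEK293T cells (2000/well, 2% charcoal-stripped FBS) were treated with titrated compounds plus 1-alpha,25-dihydroxyvitamin D3 (50 nM or 3 nM final) for 16 h at 37 C. CCF4 beta-lactamase fluorescence was read; Hill fits gave IC50.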

Assay [9] has the same target. As to the kind of experiment: qHTS assay for small molecule agonists of vitamin D receptor signaling (AID 588543).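 Note: 0% = DMSO basal and 100% = reference agonist control.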 The procedure, abridged: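 GeneBLAzer VDR-UAS-bla HEK293T cells in 2% charcoal-stripped FBS medium were dosed with compound titrations for 16 h at 37 °C; CCF4 β-lactamase readout (405 nm ex, 460/530 nm em). EC50 and efficacy from Hill fits, normalized to 50 nM calcitriol (100%) and DMSO (0%).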

Assay [10] is described as follows: qHTS assay for small molecule agonists of retinoid X receptor alpha signaling (AID 588544).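 For activation: 0% = DMSO basal wells and 100% = reference agonist.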 Particulars: HEK293T RXRa-UAS-bla, beta-lactamase reporter, 18 h; 530 nm emission.
Assay [11] concerns the target Retinoic acid receptor RXR-alpha (Homo sapiens) (UniProt P19793). The description is as above.
Assay [12] deals with Thyroid hormone receptor beta (Homo sapiens) (UniProt P10828). Briefly: qHTS assay for small molecule agonists of thyroid hormone receptor beta signaling (AID 588545). The procedure, abridged:
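In this cell-based screen, titrated compounds act on HEK 293 cells held in medium with 2% charcoal/dextran FBS, NEAA and pyruvate for 18 hrs at 37 C. Responses are expressed relative to T3 (10 nM) as 100% and basal DMSO as 0%.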

Assay [13] in a line: qHTS assay for small molecule antagonists of retinoid X receptor alpha signaling (AID 588546; active = well fitted inhibition curve with a large enough effect in the signal ratio, with a control signal flat, not every such curve was filed as active; the % refers to the signal ratio). The following applies: HEK293T RXRa-UAS-bla, beta-lactamase ratio, antagonist mode; measured here: W530 green channel, cytotoxicity proxy. The procedure, abridged: (§2)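 Beta-lactamase reporter inhibition, read as CCF4 fluorescence ratio (ex 405, em 460/530 nm) after 2 h at RT. HEK293T UAS-bla cells, 2500/well, were stimulated with 9-cis-RA at 500 or 100 nM final alongside test compound for 18 h at 37 C.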

For assay [14], the target named is Retinoic acid receptor RXR-alpha (Homo sapiens) (UniProt P19793). Described as above. Particulars: HEK293T RXRa-UAS-bla, beta-lactamase ratio, antagonist mode. The procedure, abridged:
as §2

For assay [15], the target named is Thyroid hormone receptor beta (Homo sapiens) (UniProt P10828). As to the kind of experiment: qHTS assay for small molecule antagonists of thyroid hormone receptor beta signaling (AID 588547; active = well fitted inhibition curve with a large enough effect in the signal ratio, with a control signal flat, not every such curve was filed as active; the % refers to the signal ratio). The following applies: TR-UAS-bla HEK293, beta-lactamase ratio, antagonist mode, 18 h. The method, boiled down:
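TR-UAS-bla GripTite HEK293 cells in 2% charcoal/dextran FBS medium were preincubated 4 h at 37 C, given compound (0.59 nM to 92 uM) plus 0.4 nM T3 (final) for 18 h, then CCF4 for 2 h at RT; Hill fit gave IC50.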

Assay [16] concerns the target Voltage-gated inwardly rectifying potassium channel KCNH2 (Homo sapiens) (UniProt Q12809). Briefly: qHTS Assay for Small Molecule Inhibitors of the Human hERG Channel Activity (AID 588834; active = well fitted inhibition curve with a large enough effect;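 note: top concentration of the series differs between compounds; % is set by controls: 0 for no effect and ±100 for the full control effect; lower thallium flux fluorescence means stronger hERG block; nearly all actives have a fitted effect of over 50% in size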). The procedure, abridged: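 In hERG-transduced U2OS cells, dye-loaded for 1 hr at room temperature in dark, test compounds incubated 10 min at 37 °C before thallium stimulation. AC50 values derived by Hill modelling of concentration-response.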

Assay [17] in a line: qHTS assay for small molecule activators of the p53 signaling pathway (AID 651743; active = well fitted activation curve with a large enough effect in the signal ratio, not every such curve was filed as active; the % refers to the signal ratio; note: series mostly up to about 92 µM; % of control where 0% means no effect). Particulars: HCT-116 p53RE-bla, beta-lactamase FRET ratio, 16 h; stronger effect = higher value. The procedure, abridged: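 Here HCT-116 cells with an integrated p53-responsive beta-lactamase gene were incubated with compounds (16 hours, 37 C) after a 5-hour plating period; beta-lactamase activity was detected as fluorescence intensity via B/G FRET substrate.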

A short description of assay [18]: qHTS assay for small molecule activators of the nuclear factor-kappa B (NF-kB) signaling pathway (AID 651749; active = well fitted activation curve with a large enough effect in the signal ratio; the % refers to the signal ratio; note: series mostly up to about 77 µM; % of control where 0% means no effect). Particulars: NF-kB-bla ME-180 cells, beta-lactamase FRET ratio, 16 h; stronger effect = higher value. The procedure, abridged:
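Beta-lactamase reporter expression, controlled by NF-kB response elements in ME-180 cells, was quantified fluorometrically via FRET disruption; cells at 2,000/well had been incubated with 23 nL test compound for 16 hr.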

A short description of assay [19]: qHTS assay for small molecule agonists of the antioxidant response element (ARE) signaling pathway (AID 651741; active = well fitted activation curve with a large enough effect in the signal ratio; the % refers to the signal ratio; note: % of control where 0% means no effect). The procedure, abridged:
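Beta-lactamase reporter expression driven by the antioxidant response element in HepG2 cells was detected by fluorescence with LiveBLAzer B/G FRET substrate (2 h, room temperature) following 16 h compound treatment at 37 C.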

Assay [20] has as its target Glucocorticoid receptor (Homo sapiens) (UniProt P04150). As to the kind of experiment: qHTS assay for small molecule agonists of glucocorticoid receptor signaling (AID 588532; active = well fitted curve in the direction sought with a large enough effect in the signal ratio, with a control signal flat; the % refers to the signal ratio;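 note: 100% = dexamethasone at 0.1 µM and 0% = DMSO only wells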). Particulars: HeLa MMTV-bla, beta-lactamase ratio, agonist, 18 h; stronger effect = higher value; percent of dexamethasone control, DMSO zero. The procedure, abridged: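 Titration series, up to 92 uM, applied to GRE-bla HeLa cells for 18 h at 37 C. Detection by CCF4 FRET substrate after 2 h at RT.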

Sequence of Vitamin D3 receptor (Homo sapiens) (P11473 whole entry, looked up): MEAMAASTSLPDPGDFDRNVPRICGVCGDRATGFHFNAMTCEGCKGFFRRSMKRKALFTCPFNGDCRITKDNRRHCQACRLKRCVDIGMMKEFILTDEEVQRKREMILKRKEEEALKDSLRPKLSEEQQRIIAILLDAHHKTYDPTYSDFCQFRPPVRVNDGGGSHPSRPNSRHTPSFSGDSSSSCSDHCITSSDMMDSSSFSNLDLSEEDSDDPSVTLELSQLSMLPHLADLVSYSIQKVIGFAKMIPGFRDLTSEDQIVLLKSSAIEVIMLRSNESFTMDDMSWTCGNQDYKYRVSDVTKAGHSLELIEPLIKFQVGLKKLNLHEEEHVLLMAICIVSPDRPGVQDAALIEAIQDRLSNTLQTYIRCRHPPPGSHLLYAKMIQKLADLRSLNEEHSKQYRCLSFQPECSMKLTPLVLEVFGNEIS
Sequence of Bile acid receptor (Homo sapiens) (Q96RI1 whole entry, looked up): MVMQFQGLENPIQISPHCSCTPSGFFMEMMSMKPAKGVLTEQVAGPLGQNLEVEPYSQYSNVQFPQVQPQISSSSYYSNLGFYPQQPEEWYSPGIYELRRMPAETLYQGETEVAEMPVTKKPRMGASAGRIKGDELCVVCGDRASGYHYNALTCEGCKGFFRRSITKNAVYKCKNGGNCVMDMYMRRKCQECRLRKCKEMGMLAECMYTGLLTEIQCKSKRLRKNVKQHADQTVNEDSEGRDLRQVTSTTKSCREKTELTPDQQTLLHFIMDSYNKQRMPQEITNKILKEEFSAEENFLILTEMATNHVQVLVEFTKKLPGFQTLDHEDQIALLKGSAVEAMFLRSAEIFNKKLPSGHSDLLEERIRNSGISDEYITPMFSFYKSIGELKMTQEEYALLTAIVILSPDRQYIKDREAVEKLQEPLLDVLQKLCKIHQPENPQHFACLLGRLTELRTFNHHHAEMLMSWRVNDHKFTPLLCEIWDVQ
Sequence of Retinoic acid receptor RXR-alpha (Homo sapiens) (P19793 whole entry, looked up): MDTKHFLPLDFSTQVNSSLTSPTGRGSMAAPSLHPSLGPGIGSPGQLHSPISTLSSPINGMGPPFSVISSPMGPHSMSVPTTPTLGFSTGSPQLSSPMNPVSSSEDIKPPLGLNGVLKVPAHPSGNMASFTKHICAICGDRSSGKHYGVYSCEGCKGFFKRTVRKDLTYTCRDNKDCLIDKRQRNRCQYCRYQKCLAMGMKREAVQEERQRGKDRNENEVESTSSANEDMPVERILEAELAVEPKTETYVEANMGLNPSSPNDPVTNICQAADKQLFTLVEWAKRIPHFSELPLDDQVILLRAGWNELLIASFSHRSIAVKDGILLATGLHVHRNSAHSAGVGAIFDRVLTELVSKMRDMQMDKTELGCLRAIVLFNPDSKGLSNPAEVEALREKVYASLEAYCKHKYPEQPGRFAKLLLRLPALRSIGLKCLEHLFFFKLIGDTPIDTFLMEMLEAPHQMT
Sequence of Peroxisome proliferator-activated receptor delta (Homo sapiens) (Q03181 whole entry, looked up): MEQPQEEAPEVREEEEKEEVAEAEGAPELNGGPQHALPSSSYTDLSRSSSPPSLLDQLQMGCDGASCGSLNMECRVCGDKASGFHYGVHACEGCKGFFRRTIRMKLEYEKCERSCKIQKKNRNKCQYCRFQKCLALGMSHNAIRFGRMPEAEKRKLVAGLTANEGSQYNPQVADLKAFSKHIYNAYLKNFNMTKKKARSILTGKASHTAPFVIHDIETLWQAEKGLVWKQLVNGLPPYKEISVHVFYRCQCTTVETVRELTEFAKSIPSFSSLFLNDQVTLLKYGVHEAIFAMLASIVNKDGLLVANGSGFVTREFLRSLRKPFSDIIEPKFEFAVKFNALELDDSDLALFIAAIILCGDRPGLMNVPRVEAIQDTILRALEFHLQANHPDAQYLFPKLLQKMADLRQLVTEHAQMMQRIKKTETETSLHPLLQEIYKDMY
Sequence of Thyroid hormone receptor beta (Homo sapiens) (P10828 whole entry, looked up): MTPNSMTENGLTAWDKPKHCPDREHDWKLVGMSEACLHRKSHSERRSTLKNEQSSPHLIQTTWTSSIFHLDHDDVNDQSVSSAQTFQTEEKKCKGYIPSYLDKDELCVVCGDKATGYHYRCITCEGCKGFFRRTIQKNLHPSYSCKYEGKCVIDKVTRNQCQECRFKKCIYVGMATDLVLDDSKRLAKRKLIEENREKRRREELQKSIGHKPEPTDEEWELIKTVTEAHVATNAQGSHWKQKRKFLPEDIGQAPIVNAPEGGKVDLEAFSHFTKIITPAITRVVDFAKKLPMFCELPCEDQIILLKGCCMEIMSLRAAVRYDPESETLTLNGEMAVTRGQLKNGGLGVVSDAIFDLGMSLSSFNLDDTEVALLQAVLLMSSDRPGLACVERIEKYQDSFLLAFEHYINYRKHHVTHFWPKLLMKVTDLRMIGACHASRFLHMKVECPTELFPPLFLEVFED

As for `CC(=C/C=C/C(C)=C/C=C/C=C(C)/C=C/C=C(C)/C=C/C(=O)O)/C=C/C(=O)O`, the result in assay [1], in assay [2], in [3], in assay [6], in assay [7] and in assay [8] was inactive. The call in assay [9], in [11] and in assay [12] was inactive. Also, the max response is 11.7% in assay [4], -15.4% in [10], -2.63% in assay [13] and -3.15% (inactive) in [14]. The Potency entry in [5] and in [16] was “inactive” in each case. Also, in assay [15], the activity change % (negative = inhibition) is -8.7% (inactive). For the same compound, the activation was -0.825% (inactive) in [17] and -0.299% (inactive) in assay [18].

Turning to `c1ccsc1`, the outcome in assay [1], in [6], in [7], in assay [8], in assay [11] and in assay [12] was inactive. Further, the max response in assay [4] is -2.14%; in [10], -5.29%; in [13] it was -0.2%; in assay [14], -6.87% (inactive). Moreover, the Potency entry in [5], in [16] and in assay [19] was “inactive” in each case. In addition, the activity change % (negative = inhibition) in assay [15] is -13.7% (inactive). Besides, the activation was 1.47% (inactive) in assay [17] and 0.633% (inactive) in assay [18].

Turning to `FC(F)(F)c1cccc(Cl)c1`, the compound was called inactive in assay [1], in assay [2], in [3], in assay [11] and in [12]. Moreover, the activation in [20] was -8.16% (inactive); in [17], -1.63% (inactive). The values for the max response in [10], in [13] and in assay [14] were -1.24%, 3.78% and 6.29% (inactive), respectively. In [15], the activity change % (negative = inhibition) is -4.74% (inactive). The Potency result in [16] and in assay [19] was “inactive” each time.

With `Cc1ccc(C)cc1`, the compound was classed as inactive in [1], in assay [3], in [8] and in [9]. The activation in assay [20] is -0.888% (inactive); in assay [17] it was -3.21% (inactive). Besides, the max response in assay [4] was -6.55%; in assay [10], 4.64%; in [13] it was -6.14%; in assay [14], 34.4% (inactive). The Potency result in assay [5], in assay [16] and in assay [19] was “inactive” in each case. Besides, the activity change % (negative = inhibition) in [15] is 2.43% (inactive).

Turning to `CNC(=O)N(c1ccccc1)c1ccccc1`, the compound was classed as inactive in assay [1], in [6], in assay [11] and in assay [12]. In addition, the max response is -17.1% in [10], 12.2% in [13] and -3.69% (inactive) in assay [14]. For the same compound, the activity change % (negative = inhibition) in assay [15] is 10.1% (inactive). In addition, the Potency result in assay [16] was “inactive”. Moreover, the figures for the activation in assay [17] and in assay [18] were 0.514% (inactive) and 0.192% (inactive), respectively.

Take `COc1cccc2sc(N)nc12`: the outcome in assay [1], in assay [2], in assay [6], in [8], in [9] and in assay [11] was inactive. Further, in [12], the result was inactive. For the same compound, the max response was -34.4% in assay [4], 2.8% in [10], -11.1% in [13] and -10.9% (inactive) in assay [14]. Moreover, the Potency result in [5] and in assay [19] was “inactive” in each case. Also, in assay [15], the activity change % (negative = inhibition) was -20.5% (inactive). Further, in [18], the activation is 0.198% (inactive).

Consider `CCOc1ccc(NC(C)=O)cc1N`, for which the compound was called inactive in assay [1], in assay [6], in [8], in assay [9], in [11] and in [12]. In addition, the figures for the max response in assay [4] and in assay [10] were -0.981% and 3.78%, respectively. The Potency result in assay [5], in assay [16] and in assay [19] was “inactive” throughout. Moreover, the activity change % (negative = inhibition) in [15] is 2.46% (inactive). The activation in assay [17] was -6.53% (inactive); in [18] it was -1.6% (inactive).

Consider `CCCOCC(C)OCC(C)O` (centres undefined), for which the outcome in assay [1], in [2], in assay [3], in assay [6], in [8] and in assay [9] was inactive. Further, the call in [11] and in assay [12] was inactive. Also, the max response is -11.5% in assay [4], -0.324% in assay [10], -4.87% in assay [13] and 13.7% (inactive) in assay [14]. Also, the Potency entry in assay [5], in [16] and in [19] was “inactive” in each case. In addition, the activity change % (negative = inhibition) in [15] is 6.45% (inactive). The activation in [17] is -5.61% (inactive); in assay [18] it was -1.44% (inactive).
